Source: PubChem
Pf apPOL block: Pf-apPOL DNA polymerase inhibition; Recombinant Pf-apPOL, molecular beacon fluorescence, 1.5 h; inhibition, % at 10 µM; 210,000 compounds, 0.25% hits
mHTT CaM bind: inhibitors of human mutant huntingtin-calmodulin interaction | P42858 | 190,000 compounds, 3.6% hits | AID 1671202 | inhibition, % at 15 µM | AlphaScreen His-mHTT/GST-CaM binding, luminescence;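 further: 0% = both proteins with DMSO and 100% = one protein alone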
Target sequence (P42858 whole entry, looked up, stated change not applied): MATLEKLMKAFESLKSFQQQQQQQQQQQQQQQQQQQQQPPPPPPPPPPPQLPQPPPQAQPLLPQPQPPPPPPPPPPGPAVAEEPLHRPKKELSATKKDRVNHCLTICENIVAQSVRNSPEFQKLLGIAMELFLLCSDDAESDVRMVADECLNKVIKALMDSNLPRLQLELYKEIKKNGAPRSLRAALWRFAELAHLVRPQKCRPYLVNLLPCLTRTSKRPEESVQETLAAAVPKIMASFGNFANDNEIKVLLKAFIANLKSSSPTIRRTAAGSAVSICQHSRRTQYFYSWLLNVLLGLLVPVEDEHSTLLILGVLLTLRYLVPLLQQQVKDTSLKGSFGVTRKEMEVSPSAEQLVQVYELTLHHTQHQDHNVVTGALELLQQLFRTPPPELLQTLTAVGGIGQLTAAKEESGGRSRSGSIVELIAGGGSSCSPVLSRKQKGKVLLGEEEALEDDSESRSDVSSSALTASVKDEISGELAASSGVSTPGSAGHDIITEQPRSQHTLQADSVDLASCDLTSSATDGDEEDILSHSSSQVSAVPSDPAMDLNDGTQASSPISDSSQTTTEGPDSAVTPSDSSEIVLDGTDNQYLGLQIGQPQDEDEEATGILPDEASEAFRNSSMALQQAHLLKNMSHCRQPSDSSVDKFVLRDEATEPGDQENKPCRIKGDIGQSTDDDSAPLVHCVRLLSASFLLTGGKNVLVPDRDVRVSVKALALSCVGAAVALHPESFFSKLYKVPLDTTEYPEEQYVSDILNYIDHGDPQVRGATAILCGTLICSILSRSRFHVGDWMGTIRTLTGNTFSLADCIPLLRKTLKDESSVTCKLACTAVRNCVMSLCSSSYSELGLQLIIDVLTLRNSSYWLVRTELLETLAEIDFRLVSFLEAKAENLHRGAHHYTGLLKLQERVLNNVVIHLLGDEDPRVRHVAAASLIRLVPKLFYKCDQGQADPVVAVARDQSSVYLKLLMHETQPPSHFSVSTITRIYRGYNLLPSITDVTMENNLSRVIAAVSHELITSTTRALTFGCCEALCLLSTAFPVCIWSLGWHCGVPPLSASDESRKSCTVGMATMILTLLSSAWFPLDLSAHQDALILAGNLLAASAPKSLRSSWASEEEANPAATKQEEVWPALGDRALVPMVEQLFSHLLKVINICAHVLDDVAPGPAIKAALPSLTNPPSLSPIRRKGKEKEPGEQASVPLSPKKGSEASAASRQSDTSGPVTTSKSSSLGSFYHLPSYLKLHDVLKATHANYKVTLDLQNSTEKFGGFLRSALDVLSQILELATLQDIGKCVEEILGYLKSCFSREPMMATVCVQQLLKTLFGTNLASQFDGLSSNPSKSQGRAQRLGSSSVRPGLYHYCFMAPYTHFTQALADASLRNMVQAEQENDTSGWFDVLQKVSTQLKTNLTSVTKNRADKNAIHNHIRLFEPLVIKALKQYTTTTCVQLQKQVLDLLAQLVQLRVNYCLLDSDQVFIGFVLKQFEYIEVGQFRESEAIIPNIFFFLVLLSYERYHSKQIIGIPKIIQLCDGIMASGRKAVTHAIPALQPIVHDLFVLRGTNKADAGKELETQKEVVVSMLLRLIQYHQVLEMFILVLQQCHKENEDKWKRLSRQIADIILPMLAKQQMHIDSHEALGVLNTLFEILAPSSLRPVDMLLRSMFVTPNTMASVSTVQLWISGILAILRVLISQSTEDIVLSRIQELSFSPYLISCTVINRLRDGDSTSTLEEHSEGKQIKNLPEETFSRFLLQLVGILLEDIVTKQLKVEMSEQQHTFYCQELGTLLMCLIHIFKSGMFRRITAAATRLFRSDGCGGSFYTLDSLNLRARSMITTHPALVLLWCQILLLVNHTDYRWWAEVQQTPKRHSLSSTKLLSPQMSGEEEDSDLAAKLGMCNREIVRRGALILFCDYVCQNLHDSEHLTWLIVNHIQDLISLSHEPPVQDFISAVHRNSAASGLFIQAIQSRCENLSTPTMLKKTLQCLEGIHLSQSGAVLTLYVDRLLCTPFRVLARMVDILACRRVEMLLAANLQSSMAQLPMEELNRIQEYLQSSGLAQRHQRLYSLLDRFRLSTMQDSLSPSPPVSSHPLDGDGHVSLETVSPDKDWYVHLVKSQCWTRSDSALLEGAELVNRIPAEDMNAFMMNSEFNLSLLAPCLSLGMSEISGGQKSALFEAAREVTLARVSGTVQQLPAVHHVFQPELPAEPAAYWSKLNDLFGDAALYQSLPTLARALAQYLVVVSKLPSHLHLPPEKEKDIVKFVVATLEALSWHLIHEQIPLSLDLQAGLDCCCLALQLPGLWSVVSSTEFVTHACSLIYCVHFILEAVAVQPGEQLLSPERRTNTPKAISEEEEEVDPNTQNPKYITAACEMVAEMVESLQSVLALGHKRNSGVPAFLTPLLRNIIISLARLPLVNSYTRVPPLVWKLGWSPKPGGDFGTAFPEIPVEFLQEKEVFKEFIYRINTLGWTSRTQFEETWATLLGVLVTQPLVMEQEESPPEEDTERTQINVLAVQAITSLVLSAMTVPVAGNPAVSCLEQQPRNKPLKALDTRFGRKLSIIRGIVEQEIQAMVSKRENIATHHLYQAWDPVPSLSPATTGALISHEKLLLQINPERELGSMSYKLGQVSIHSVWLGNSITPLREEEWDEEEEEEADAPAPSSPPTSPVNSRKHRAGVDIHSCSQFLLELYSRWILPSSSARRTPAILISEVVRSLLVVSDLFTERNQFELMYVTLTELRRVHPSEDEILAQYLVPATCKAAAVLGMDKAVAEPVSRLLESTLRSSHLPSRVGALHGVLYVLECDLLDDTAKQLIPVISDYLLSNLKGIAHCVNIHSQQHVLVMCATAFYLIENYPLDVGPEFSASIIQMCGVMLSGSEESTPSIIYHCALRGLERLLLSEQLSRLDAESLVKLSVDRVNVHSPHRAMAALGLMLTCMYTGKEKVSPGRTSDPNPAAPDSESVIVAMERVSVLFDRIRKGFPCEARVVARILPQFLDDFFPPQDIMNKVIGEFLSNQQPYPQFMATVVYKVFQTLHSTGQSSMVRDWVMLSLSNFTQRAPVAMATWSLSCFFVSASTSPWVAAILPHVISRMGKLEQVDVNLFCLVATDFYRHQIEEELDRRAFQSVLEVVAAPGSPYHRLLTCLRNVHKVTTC
Active calls of the source: *; i = inactive; . = no result shown. Compounds with a hit are over-represented: about 3.5% of the library has one in this group of screens. No stated cut-off is given here; in the data, active means inhibition above about 50%; inactive means the rest.

SMILES | Pf apPOL block | mHTT CaM bind
Cc1ccc(C(=O)N2CCC(c3nc(CNC(=O)C4CC4)cs3)CC2)cc1C | -2 | 29
O=P1(c2ccccc2)OCCN1C12CC3CC(CC(C3)C1)C2 (centres undefined) | . | -2
COc1ccc2nc(N3CCC(C(=O)NCCCN4CCCC4)CC3)sc2c1 | -7 | 4
CCOC(=O)CNC(=O)N1CCOc2ccc(C)cc21 | -3 | 1
COc1ccc(-c2csc(Nc3ccc(N(C)C)cc3)n2)cc1 | 6 | 89*
O=S(=O)(c1c(F)cccc1F)N(CCc1ccc(F)cc1)C[C@@H](O)COCc1ccccc1 | -4 | 99*
CCN1CCN(c2ncc3c(n2)CCN(Cc2ccccc2F)C3)CC1 | -3 | 56*
O=[N+]([O-])c1ccc(NCCCOc2nonc2-c2ccccc2)c(Cl)c1 | 0 | 4
COC(=O)c1ccc(C=C2Oc3cc(OC)cc(C)c3C2=O)cc1 | -6 | 7
CCCN1CC=C2C(C#N)=C(N)C(C#N)(C#N)C(c3ccc(F)cc3)C2C1 (centres undefined) | 0 | 18
Cc1ccc(C2=NN(C(=O)CN(C)C(=O)C3CC3)C(c3ccccc3)C2)cc1C (centres undefined) | -3 | 27
COc1ccc(C(NC(=O)c2ccccc2)NC(=O)c2ccccc2)c(OC)c1 | 1 | 17
O=C(Nc1ccc2c(c1)OCCO2)c1ccc(C(=O)Nc2ccc3c(c2)OCCO3)nc1 | 0 | 24
Cc1cc(C(=O)Nc2cccc(-c3nc4ccccc4s3)c2)on1 | 54* | -2
Cc1ccnc(Nc2nc(-c3cccs3)cs2)c1 | -5 | 25
O=C1CC(c2noc(-c3ccccc3)n2)CN1c1ccc(F)cc1 (centres undefined) | 2 | -3
O=c1c2sccc2nc(SCc2cccnc2)n1-c1ccc(F)cc1 | -5 | -4
COc1ccc(OC)c(Nc2ncc3c(n2)CCN(Cc2ccccc2OC)C3)c1 | -2 | 59*
Cc1ccc(S(=O)(=O)N2CCC(=O)N([C@H](COCc3cccc(C)c3)C(C)C)CC2)cc1 | -4 | -9
C=CSc1sc(Cl)c(N2CCC3(CC2)OCCO3)c1[N+](=O)[O-] | 5 | 67*
CCOc1ccc(/C=C2\N=C(c3cc([N+](=O)[O-])cc([N+](=O)[O-])c3)OC2=O)cc1 | 0 | 56*
O=C(NCCCc1ccccc1)c1ccc2c(c1)NC(=O)C1CCCN21 (centres undefined) | 4 | 67*
COc1cc(C=Nc2ccc(Cl)c(Cl)c2)ccc1O | 3 | 2
CN(C)c1ccc(C2(c3ccc(N(C)C)cc3)OC(=O)c3ccccc32)cc1 | 1 | 86*
CN(C)C(=O)c1cc2c(s1)CCC(C(=O)N1CCN(c3ccc(F)cc3)CC1)C2 (centres undefined) | 1 | 0
SMILES | Pf apPOL block | mHTT CaM bind
COc1ccc(CCNC(=O)Nc2cc(F)c(F)cc2Cl)cc1OC | -4 | 0
COc1ccc(CNCc2cc3c(cc2[N+](=O)[O-])OCO3)cc1 | -9 | 9
CCc1nc(N2CCN(C)CC2)c2cnn(-c3ccccc3Cl)c2n1 | 1 | 9
COc1ccccc1NC(=O)c1ccc(N2C(=O)CCC2=O)cc1 | -11 | -2
O=C1[C@H](Cc2ccccc2)NCCCC[C@@H](c2ccco2)N1Cc1ccccc1 | -3 | 27
O=C1Nc2ccc(Br)cc2/C1=C/c1ccc(O)c(O)c1 | 2 | 96*
COc1ccc(Cl)cc1NC(=O)c1c(NCc2cccnc2)sc2c1CCCC2 | -18 | 79*
COc1cc(C(=O)N2CCC(n3cnc4ccccc43)CC2)ccc1C | -7 | 12
O=C(Nc1cccc2c1C(=O)c1ccccc1C2=O)c1ccc(Cl)s1 | 1 | 0
Cc1nc(N2CCOCC2)nc(N2CCCC2)c1[N+](=O)[O-] | -10 | -2
Cc1ccc(-n2cc(C(=O)NC3CCCC3)nn2)cc1 | 2 | -4
CCOc1cc(C(c2c(C)[nH][nH]c2=O)c2c(C)[nH][nH]c2=O)ccc1O | 2 | 7
CCOCCCNC(=O)C1CCN(Cc2cc3ccccc3n2Cc2ccccc2)CC1 | 1 | 76*
Cc1nc(Nc2ccc(F)cn2)sc1C(=O)N1CCN(c2ccc(F)cc2)CC1 | -5 | 84*
O=C(CCCOc1ccccc1)N1CCN(c2cccc(Cl)c2)CC1 | -6 | 70*
Nc1nonc1OCCNCCNc1ccc([N+](=O)[O-])cc1[N+](=O)[O-] | -1 | 3
N#CC1=C(N)Oc2n[nH]c(-c3ccccc3)c2C1c1ccc2c(c1[N+](=O)[O-])OCO2 (centres undefined) | -4 | 51*
S=c1[nH]c2ccccc2[nH]c1=S | 38 | .
O=C(Nc1ccc(S(=O)c2ccc(NC(=O)c3cccs3)cc2)cc1)c1cccs1 | 2 | -1
Cc1c(C(=O)N2CCc3ccccc3C2)oc2ccc(S(=O)(=O)N3CCOCC3)cc12 | 7 | 20
Clc1cc2c(c3ncccc13)OCN(CCCN1CCOCC1)C2 | -12 | 100*
O=C(c1cccnc1)N1CCCC2(C1)Nc1ccccc1NC2=NCc1ccccc1 (centres undefined) | -5 | 46
N#CC1=C(N)Oc2n[nH]c(-c3ccccn3)c2C1c1ccc(F)cc1 (centres undefined) | 5 | 65*
O=[N+]([O-])c1ccc2c(N=Nc3ccc4ccccc4c3O)c(O)cc(S(=O)(=O)O)c2c1 | . | 100*
Cc1cc2cc(CNC(=O)c3c(F)cccc3Cl)ccc2n1C | -23 | 4
SMILES | Pf apPOL block | mHTT CaM bind
CCCn1cnc2c1c(=O)n(Cc1ccccc1)c(=O)n2-c1cccc(F)c1 | -4 | -4
O=C(Cc1nc(-c2cnccn2)n[nH]1)NCc1ccccc1 | 4 | 24
C=CCn1c(C(=O)NC2CC2)cc2sc(Br)cc21 | -5 | -1
O=C(c1cccs1)N1CCCCC1CCN1CCCC1 (centres undefined) | -12 | -5
Cc1ccnc(N2CCCC(C(=O)N3CCN(c4ncccn4)CC3)C2)n1 (centres undefined) | -6 | -3
CCOc1ccc(-n2c(SC(CC)C(=O)NCCOC)nc3n[nH]c(C)c3c2=N)cc1 (centres undefined) | -4 | 36
Cc1ccc(S(=O)(=O)N2C=Cc3ccccc3C2c2c[nH]c3ccccc23)c(C)c1 (centres undefined) | 12 | 55*
CCCc1nn(-c2ccc(Cl)c(Cl)c2)c(CC)c1C(=O)N1CCOCC1 | -5 | 67*
Cc1ccccc1CN1CCC2(CC1)N=C(c1ccc(Br)cc1)C(=O)N2 | 4 | -3
COc1ccc(OC)c(CN2CCc3nc(N4CCC(C)CC4)ncc3C2)c1 | -2 | 52*
Cc1ccc(C)c(CNC(=O)c2ccc(NC(=O)C3CC3)cc2N2CCOCC2)c1 | 4 | 15
CSc1nnc(-c2ccc(C(C)(C)C)cc2)n1-c1ccc(Cl)cc1 | -2 | .
O=C(Nc1ccccc1)C(Cc1c[nH]c2ccccc12)NC(=O)C(c1ccccc1)c1ccccc1 (centres undefined) | 1 | 89*
COc1ccccc1C1CCN(Cc2c[nH]c3ccccc23)CC1 | -12 | .
Cc1ccccc1CSCCNS(=O)(=O)c1ccccc1[N+](=O)[O-] | -1 | 21
CC12CN3CC(C)(CN(C1)C3c1ccc([N+](=O)[O-])cc1)C2=O (centres undefined) | -8 | 4
COc1ccc([C@H]2C[C@H](n3cc(-c4ccc(F)cc4)nn3)[C@@H](O)CN2Cc2cccs2)cc1 | -3 | 63*
CC(NS(=O)(=O)C1CON(C)C1c1ccccc1F)c1ccccc1 (centres undefined) | 0 | 0
N#CSC(CS(=O)(=O)c1ccc([N+](=O)[O-])cc1)c1ccccc1 (centres undefined) | -10 | 62*
O=C(Nc1ccc(Br)cc1)C1CCN(c2cc(N3CCCC3)ncn2)CC1 | -7 | 21
